Compound activity from PubChem.
BCLXL inh = inhibitors of human Bcl-xL, primary screen, biochemical, fluorescence polarization, HTS | Bcl-2-like protein 1 (Homo sapiens), Q07817 | GST-Bcl-xL / FITC-Bim BH3 peptide fluorescence polarization | inhibition, % at 10.9 µM | 0.7% of 320,000 active | AID 2129, 2009;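 active means inhibition above the mean of all tested compounds plus 3 SD, cutoff set per campaign, cut at about 30% in these data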;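 further: inhibitors lower millipolarization by displacing the labeled peptide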
Target sequence (Q07817 whole entry, looked up): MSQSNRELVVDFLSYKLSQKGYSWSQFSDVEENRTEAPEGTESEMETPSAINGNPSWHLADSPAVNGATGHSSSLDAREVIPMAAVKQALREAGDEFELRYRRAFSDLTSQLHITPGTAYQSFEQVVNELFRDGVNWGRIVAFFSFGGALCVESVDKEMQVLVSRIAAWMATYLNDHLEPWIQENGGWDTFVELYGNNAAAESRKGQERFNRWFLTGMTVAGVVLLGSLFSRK
MEX-5 binding = MEX-5 zinc finger RNA-binding disruptors – biochemical, C. elegans, fluorescence polarization, MLPCN library, primary screen | 0.38% of 300,000 active | MEX-5/FITC-TCR2 RNA binding; hits give low values | activity score (negative = inhibition of binding), % at 10 µM | Zinc finger protein mex-5 (Caenorhabditis elegans), Q9XUB2;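 active means inhibition past about -25% in most replicates, and total fluorescence under double the plate's negative control median, limit read from the data; inconclusive means replicates evenly split on the limit, or fluorescence at least double controls; inactive means too little inhibition in most replicates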
eLon inh = inhibitors of E. coli Lon protease, primary screen, biochemical, fluorescence polarization; 0.42% of 360,000 active; inhibition, % at 7.94 µM; P0A9M0; purified E. coli Lon protease; in the data active means inhibition above about 13%, passing the limit was not always enough
GLD-1 RNA inh = GLD-1/TGE RNA complex disruptors, primary screen, biochemical, fluorescence polarization; purified GLD-1 + fluorescein TGE RNA; inhibition, % at 5.96 µM; 0.44% of 320,000 active; AID 2280, 2010;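 active means percent inhibition above a per-plate cutoff, the plate mean of test compounds plus 3 SD, cut at about 30% in these data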
MCL1-BIM inh = inhibitors of MCL1 binding to BIM-BH3, primary screen, biochemical, fluorescence polarization | Induced myeloid leukemia cell differentiation protein Mcl-1 (Homo sapiens), Q07820 | GST-MCL1 / FITC-Bim-BH3 fluorescence polarization | inhibition, % at 10.9 µM | 0.68% of 320,000 active | AID 2057, 2009;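 active means inhibition above the mean inhibition of all tested compounds plus 3 SD, set per campaign, cut at about 40% in these data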;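 further: higher means more loss of mP so more displacement of Bim peptide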
EBV gp42 inh = Epstein-Barr virus gp42 inhibitors, primary screen, biochemical, uHTS, fluorescence polarization; Glycoprotein 42 (Epstein-Barr virus (strain AG876)), Q1HVG2; Fluorescence polarization binding assay, mP read-out; inhibition, % (tested at 21.74 µM); 0.42% of 220,000 active; AID 1085, 2008; in the data active means inhibition above about 50%
Target sequence (Q1HVG2 whole entry, looked up): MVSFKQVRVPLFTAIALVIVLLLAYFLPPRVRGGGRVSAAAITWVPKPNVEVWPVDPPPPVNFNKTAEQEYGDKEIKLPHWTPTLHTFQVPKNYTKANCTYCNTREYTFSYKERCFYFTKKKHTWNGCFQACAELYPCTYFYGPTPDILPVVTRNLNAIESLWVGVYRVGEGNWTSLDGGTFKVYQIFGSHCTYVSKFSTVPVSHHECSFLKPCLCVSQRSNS
E coli Lon conf = E. coli Lon protease inhibitor retest, confirmation, biochemical, fluorescence polarization | shares compounds with eLon inh | purified E. coli Lon | inhibition, % at 7.94 µM | 31% of 1,400 active; in the data active means inhibition above about 16%
Of the large screens only hits and unclear results are named; the others gave an inactive call (follow-up assays come after a bar, where shown). A selection: hits, their analogues and other compounds. The true share with any hit is near 1.5%.

CCOc1ccc(N=Cc2ccc([N+](=O)[O-])cc2)c(O)c1	eLon inh 43.0 (no result: BCLXL inh, MEX-5 binding, GLD-1 RNA inh, MCL1-BIM inh, EBV gp42 inh) | E coli Lon conf inactive
Nc1cc(=O)nc2cn[nH]n12	none (no result: BCLXL inh, MEX-5 binding, GLD-1 RNA inh, MCL1-BIM inh, EBV gp42 inh)
COC(=O)CNC(=O)C1Nc2ccccc2C2C=CCC12 (centres undefined)	none (no result: EBV gp42 inh)
COc1cccc(NC(=O)COC(=O)c2ccccc2F)c1	none
CC(=O)c1cc(Cl)ccc1OCC(=O)Nc1cccc(S(=O)(=O)N2CCCC2)c1	none (no result: MEX-5 binding, EBV gp42 inh)
COc1ccc(CN2C[C@@H](CO)O[C@@H](n3cnc4c(NCc5ccncc5)ncnc43)C2)cc1	none (no result: BCLXL inh, MEX-5 binding, GLD-1 RNA inh, MCL1-BIM inh, EBV gp42 inh)
COc1ccc(NC(=O)c2c(Nc3ccccc3)sc(C(=O)c3ccc(F)cc3)c2N)cc1	none
O=c1c(-c2ccc(Cl)cc2)c[nH]n1-c1ccccc1	eLon inh 17.9 (no result: EBV gp42 inh) | E coli Lon conf inactive
COc1ccccc1O	none (no result: EBV gp42 inh)
COc1ccc(C2CC(C(F)(F)F)n3ncc(C(=O)NCc4cccnc4)c3N2)cc1OC (centres undefined)	none
NC(=O)c1ccc(OCC(F)(F)F)nc1	none
CC1CCCN(S(=O)(=O)c2ccc3c(c2)c(=O)nc2ccccn23)C1 (centres undefined)	none (no result: EBV gp42 inh)
COc1cccc(NC(=O)COC(=O)c2ccccc2C(=O)N2CCN(c3ccccc3)CC2)c1	BCLXL inh 48.5, eLon inh 16.2, GLD-1 RNA inh 43.5, MCL1-BIM inh 49.7 | E coli Lon conf inactive
CCOc1ccc(N=Cc2ccc(N(C)C)cc2)c(O)c1	eLon inh 125.7 (no result: BCLXL inh, MEX-5 binding, GLD-1 RNA inh, MCL1-BIM inh, EBV gp42 inh) | E coli Lon conf 78.2
Cc1cc(NC(=O)c2cccc(S(=O)(=O)N3CCC(C)CC3)c2)no1	none (no result: EBV gp42 inh)
Nc1ccccc1N=Nc1ccccc1N	BCLXL inh 45.8, eLon inh 48.5, MCL1-BIM inh 46.5 (no result: EBV gp42 inh) | E coli Lon conf 39.7
Cc1ccc(C)c(/C=C2\N=C(c3ccccc3F)OC2=O)c1	none (no result: EBV gp42 inh)
CCCCNC(=O)C1(C)CCCCN1C(=O)c1sccc1C (centres undefined)	eLon inh 21.6 (no result: BCLXL inh, MEX-5 binding, GLD-1 RNA inh, MCL1-BIM inh, EBV gp42 inh) | E coli Lon conf inactive
N=c1c2c(-c3ccccc3)c(-c3ccccc3)n(Cc3ccco3)c2ncn1CCCN1CCOCC1	eLon inh 14.4 | E coli Lon conf inactive
COc1ccc(CNCC(O)(c2ccc(Cl)cc2)c2ccc(Cl)cc2)cc1	eLon inh 47.9 | E coli Lon conf inactive
COc1cc2c(cc1OC)-c1cc3ccc4c(c3c[n+]1CC2)OCO4	BCLXL inh 169.8, MEX-5 binding inconclusive, eLon inh 156.3, GLD-1 RNA inh 40.1, MCL1-BIM inh active, EBV gp42 inh 125.6 | E coli Lon conf 106.3
COc1ccc(C(CNC(=O)Nc2ccc(Cl)cc2)N2CCN(C)CC2)cc1 (centres undefined)	none (no result: EBV gp42 inh)
O=C(/C=C/c1ccc(Cl)cc1)NC(=S)Nc1ccccc1C(=O)O	eLon inh 17.0 | E coli Lon conf inactive
CC(C)c1ccc2oc(=O)cc(CN3CCOCC3)c2c1	none (no result: EBV gp42 inh)
O=C(COC(=O)c1ccccc1C(=O)N1CCN(c2ccccc2)CC1)Nc1ccc(F)cc1	BCLXL inh 53.8, eLon inh 21.7, GLD-1 RNA inh 36.8, MCL1-BIM inh 48.6 | E coli Lon conf inactive
CCCCNC(=O)C1(C)CCN1C(=O)c1ccc(OC)c(F)c1 (centres undefined)	eLon inh 15.9 (no result: BCLXL inh, MEX-5 binding, GLD-1 RNA inh, MCL1-BIM inh, EBV gp42 inh) | E coli Lon conf inactive
CCOc1ccc(/C=N/O)cc1	none
Cc1cc(C)n(CCC(=O)Nc2cccc(F)c2)n1	none
Cc1cc(=O)n2nc(N3CCCC(C(=O)NCc4ccccc4C)C3)sc2n1 (centres undefined)	none (no result: EBV gp42 inh)
